Active and inactive are the calls of the source.
Tests used:
[1] = binders of probe aFSTL3 on microarray, primary screen, stem cell growth factor project, biochemical, small-molecule microarray, fluorescence 635/667 (AID 1064); conditions: higher = more signal;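 also: measures binding of the biotinylated anti-FSTL3 antibody to printed compounds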
[2] = binders from COS7 lysate, DM2A8 probe, primary screen, torsin A project, cell lysate, small-molecule microarray, fluorescence 635/667 (AID 1065); conditions: higher = more signal, COS7 lysate expressing mutant human TOR1A
[3] = binders of probe aFGF2 on microarray, primary screen, stem cell growth factor project, biochemical, small-molecule microarray, fluorescence 635/667 (AID 1067); conditions: higher = more signal;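 also: measures binding of biotinylated aFGF2 protein to printed compounds on slides; z-score merges feature fluorescence and signal-to-noise across triplicate slides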
[4] = binders of probe aFGF10 on microarray, primary screen, stem cell growth factor project, biochemical, small-molecule microarray, fluorescence 635/667 (AID 1071); conditions: higher = more signal;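 also: score merges 667 nm spot intensity and signal to noise from triplicate slides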
[5] = target: Neurogenic locus notch homolog protein 2 (Homo sapiens) (UniProt Q04721); experiment: Notch2 binders on small-molecule microarrays, primary screen, biochemical, small-molecule microarray, 635 nm fluorescence, stem cell growth factors (AID 1073); conditions: Notch2 binding, higher = more signal
[6] = target: Pro-neuregulin-1, membrane-bound isoform (Homo sapiens) (UniProt Q02297); experiment: NRG1 binders on small-molecule microarrays, primary screen, psychiatric disease protein project, biochemical, small-molecule microarray, fluorescence 635/667 (AID 1075); conditions: NRG1 binding, 635 nm fluorescence, higher = more signal;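 also: score combines 667 nm spot fluorescence with signal to noise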
[7] = system: Neuregulin-1 EGF-like domain; experiment: binders of neuregulin-1 EGF-like domain, primary screen, biochemical, small-molecule microarray, 635 nm fluorescence (AID 1081); conditions: small-molecule microarray binding, higher = more signal;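 also: binding of the protein to compounds printed on small-molecule microarray slides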
[8] = FRG1 promoter luciferase signal modulators, primary screen, FRG1 inhibition for FSHD, cell-based, C2C12 myotubes, firefly/Renilla luciferase, luminescence (AID 1084); conditions: higher = more signal, called active from +8 up or from −8 down
[9] = binders of probe aFST on microarray, primary screen, stem cell growth factor project, biochemical, small-molecule microarray, fluorescence 635/667 (AID 1086); conditions: higher = more signal;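 also: score merges 667 nm fluorescence with signal-to-noise of each printed compound spot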
[10] = binders of probe aHhip on microarray, primary screen, stem cell growth factor project, biochemical, small-molecule microarray, fluorescence 635/667 (AID 1087); conditions: higher = more signal;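 also: score merges spot fluorescence at 667nm with spot signal to noise ratio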

Sequence of Neurogenic locus notch homolog protein 2 (Homo sapiens) (Q04721 whole entry, looked up, canonical isoform): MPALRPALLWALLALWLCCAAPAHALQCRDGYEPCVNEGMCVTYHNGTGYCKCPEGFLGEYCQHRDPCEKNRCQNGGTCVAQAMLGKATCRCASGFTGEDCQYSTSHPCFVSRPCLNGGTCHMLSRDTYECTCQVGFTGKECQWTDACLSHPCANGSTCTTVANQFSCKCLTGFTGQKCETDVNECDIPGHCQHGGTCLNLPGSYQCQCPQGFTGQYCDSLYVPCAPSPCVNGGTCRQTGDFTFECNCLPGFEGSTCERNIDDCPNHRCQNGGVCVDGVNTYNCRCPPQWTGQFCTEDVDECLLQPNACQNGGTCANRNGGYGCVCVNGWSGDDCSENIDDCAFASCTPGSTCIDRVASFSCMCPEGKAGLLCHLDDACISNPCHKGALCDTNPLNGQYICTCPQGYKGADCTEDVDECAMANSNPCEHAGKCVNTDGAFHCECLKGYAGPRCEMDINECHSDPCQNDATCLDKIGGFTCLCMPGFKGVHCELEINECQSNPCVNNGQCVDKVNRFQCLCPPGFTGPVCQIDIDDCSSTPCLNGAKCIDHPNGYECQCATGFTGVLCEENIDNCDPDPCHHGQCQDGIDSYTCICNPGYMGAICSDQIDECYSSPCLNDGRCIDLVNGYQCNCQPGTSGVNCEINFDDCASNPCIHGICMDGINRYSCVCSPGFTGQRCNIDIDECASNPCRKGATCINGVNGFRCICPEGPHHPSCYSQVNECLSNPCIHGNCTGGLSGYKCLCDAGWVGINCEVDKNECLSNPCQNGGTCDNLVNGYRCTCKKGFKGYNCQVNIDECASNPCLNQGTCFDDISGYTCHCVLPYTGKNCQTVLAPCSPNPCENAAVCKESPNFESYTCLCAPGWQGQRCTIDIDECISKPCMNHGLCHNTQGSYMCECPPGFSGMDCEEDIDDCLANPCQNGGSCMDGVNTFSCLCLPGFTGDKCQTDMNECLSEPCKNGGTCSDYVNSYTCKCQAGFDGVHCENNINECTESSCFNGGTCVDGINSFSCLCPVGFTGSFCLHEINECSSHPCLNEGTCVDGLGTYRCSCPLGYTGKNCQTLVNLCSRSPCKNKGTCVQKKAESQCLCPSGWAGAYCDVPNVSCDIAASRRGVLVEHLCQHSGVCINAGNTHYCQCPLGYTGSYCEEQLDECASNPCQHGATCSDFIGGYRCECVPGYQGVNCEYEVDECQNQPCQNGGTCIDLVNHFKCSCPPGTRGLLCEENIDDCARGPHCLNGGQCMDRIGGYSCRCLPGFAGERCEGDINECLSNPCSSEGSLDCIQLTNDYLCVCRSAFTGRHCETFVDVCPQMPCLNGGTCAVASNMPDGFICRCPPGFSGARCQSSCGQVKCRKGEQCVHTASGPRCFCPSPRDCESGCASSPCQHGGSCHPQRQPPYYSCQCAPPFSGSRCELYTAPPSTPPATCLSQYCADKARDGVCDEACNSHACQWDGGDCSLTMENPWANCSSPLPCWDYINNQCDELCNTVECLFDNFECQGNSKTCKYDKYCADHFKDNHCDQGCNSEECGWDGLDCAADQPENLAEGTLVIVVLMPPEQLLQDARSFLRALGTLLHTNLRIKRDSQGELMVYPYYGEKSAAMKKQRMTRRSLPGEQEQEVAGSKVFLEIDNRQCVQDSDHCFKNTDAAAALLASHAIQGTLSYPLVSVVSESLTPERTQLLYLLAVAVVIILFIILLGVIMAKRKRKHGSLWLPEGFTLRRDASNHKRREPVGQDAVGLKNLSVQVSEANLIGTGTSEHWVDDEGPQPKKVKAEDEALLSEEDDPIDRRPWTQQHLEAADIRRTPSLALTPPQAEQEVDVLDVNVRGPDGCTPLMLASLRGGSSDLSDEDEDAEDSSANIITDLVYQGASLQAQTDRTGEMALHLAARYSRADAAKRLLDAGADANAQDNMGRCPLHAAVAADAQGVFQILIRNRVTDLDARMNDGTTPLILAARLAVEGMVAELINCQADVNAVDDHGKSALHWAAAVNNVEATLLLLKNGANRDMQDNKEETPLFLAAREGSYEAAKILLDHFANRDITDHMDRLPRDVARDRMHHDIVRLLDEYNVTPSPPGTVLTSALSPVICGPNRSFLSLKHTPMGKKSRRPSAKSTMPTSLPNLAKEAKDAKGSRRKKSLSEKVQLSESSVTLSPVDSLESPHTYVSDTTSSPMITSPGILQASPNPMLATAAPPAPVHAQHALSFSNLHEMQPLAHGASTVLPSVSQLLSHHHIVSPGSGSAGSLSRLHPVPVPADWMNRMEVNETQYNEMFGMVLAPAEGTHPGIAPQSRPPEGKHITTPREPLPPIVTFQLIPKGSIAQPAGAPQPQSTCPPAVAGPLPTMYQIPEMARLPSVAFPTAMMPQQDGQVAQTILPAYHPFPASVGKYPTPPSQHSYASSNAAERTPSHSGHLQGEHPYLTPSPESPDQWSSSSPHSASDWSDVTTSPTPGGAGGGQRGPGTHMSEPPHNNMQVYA
Sequence of Pro-neuregulin-1, membrane-bound isoform (Homo sapiens) (Q02297 whole entry, looked up, the tested form may be a part, canonical isoform): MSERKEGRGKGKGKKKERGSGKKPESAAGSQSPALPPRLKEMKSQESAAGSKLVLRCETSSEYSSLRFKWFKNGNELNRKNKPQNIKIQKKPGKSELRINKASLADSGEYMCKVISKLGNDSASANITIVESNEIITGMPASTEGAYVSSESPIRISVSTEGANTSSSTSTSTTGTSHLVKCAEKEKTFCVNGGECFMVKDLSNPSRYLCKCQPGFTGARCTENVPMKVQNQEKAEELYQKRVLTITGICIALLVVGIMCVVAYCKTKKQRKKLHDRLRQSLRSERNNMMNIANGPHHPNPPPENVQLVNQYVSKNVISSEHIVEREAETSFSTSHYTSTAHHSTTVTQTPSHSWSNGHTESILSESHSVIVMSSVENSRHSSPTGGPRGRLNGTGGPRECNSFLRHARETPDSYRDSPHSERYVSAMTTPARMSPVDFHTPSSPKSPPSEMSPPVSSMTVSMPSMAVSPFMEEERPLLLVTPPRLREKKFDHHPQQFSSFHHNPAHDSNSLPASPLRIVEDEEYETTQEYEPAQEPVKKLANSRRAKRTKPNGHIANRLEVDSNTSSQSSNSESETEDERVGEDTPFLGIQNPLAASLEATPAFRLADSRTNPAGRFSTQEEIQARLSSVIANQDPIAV

Row | Structure (SMILES) | composite z-score [1] | composite z-score [2] | composite z-score [3] | composite z-score [4] | composite z-score [5] | composite z-score [6] | composite z-score [7] | z-score [8] | composite z-score [9] | composite z-score [10]
1 | COCCOC(=O)N1C(=O)[C@@]2(c3cc(C#CC4=CCCCC4)ccc31)[C@H](C(=O)Nc1nc3ccccc3s1)[C@H]1C(=O)O[C@H](c3ccccc3)[C@H](c3ccccc3)N1[C@@H]2c1ccc(O)cc1 | -0.528 | 1.39 | 0.0156 | 0.176 | 0.992 | 1.15 | 1.03 | 0.0402 (inactive) | 1.13 | 0.103
2 | CS(=O)(=O)CCOC(=O)C1=CC(c2ccc(CO)cc2)=CC(C2CC2)N(Cc2sc3ccccc3c2Cl)C=C1C(=O)OCCS(C)(=O)=O (stereo not given) | -0.0385 | 0.569 | -0.0746 | 0.165 | 0.87 | 1.77 | 0.962 | -1.06 (inactive) | 0.223 | 0.316
3 | O=C1C[C@]2(c3ccc([N+](=O)[O-])cc3)C(=O)N(C3CC3)c3cc(CO)ccc3[C@H]2N1CC12CC3CC(CC(C3)C1)C2 | -0.224 | -0.622 | -0.0825 | -0.0253 | -0.562 | -0.0609 | -0.5 | -0.0608 (inactive) | 0.0196 | -0.258
4 | COC(=O)[C@@]1(Cc2ccccc2)[C@H]2c3cc(C(=O)N4CCCC4)n(CCc4ccccn4)c3C[C@H]2CN1C(=O)c1ccccc1 | 0.223 | 0.487 | -0.177 | 0.283 | 1.33 | 2.09 | 1.35 | 2.95 (inactive) | 1.18 | 0.503
5 | Cn1cccc1C(O)C1C=CC2C(=O)N(c3ccccc3)C(=O)C2N1Nc1ccccc1 (stereo not given) | -0.236 | 0.401 | 0.137 | 0.925 | 1.71 | 1.91 | 1.17 | 0.687 (inactive) | 0.706 | -0.136
6 | CC(C)NC(=O)[C@@]1(C)c2ccccc2C(=O)N(Cc2ccc(OC(F)(F)F)cc2)[C@H]1c1ccc(CO)cc1 | 1.95 | -1.63 | -0.167 | -0.546 | -1.25 | 0.628 | 0.865 | -3.14 (inactive) | -0.55 | -0.28
7 | COC(=O)C1=CC(CCCO)=CC(c2ccc(CN3CCCC3)cc2)N(Cc2cccc(OC(F)(F)F)c2)C=C1C(=O)OC (stereo not given) | 0.928 | -0.185 | -0.0361 | 0.419 | 1.44 | 1.79 | 1.11 | -0.616 (inactive) | 0.857 | -0.0994
8 | CN(C)C(=O)[C@]1(CCC(=O)OC(C)(C)C)N=C(c2ccc(OCCCO)cc2)O[C@@H]1c1ccccc1CN=[N+]=[N-] | 0.292 | 1.28 | 0.485 | 0.488 | 0.934 | 1.89 | 1.15 | 3.58 (inactive) | 1.34 | -0.476
9 | Cc1ccc(C(C)CC(O)C2C=CC3C(=O)N(c4ccccc4)C(=O)C3N2Nc2ccccc2)o1 (stereo not given) | -0.172 | -0.314 | -0.087 | 0.504 | 1.65 | 1.18 | 1.21 | -0.0963 (inactive) | 1.51 | 0.113
10 | CCCCN1CC=CC23O[C@@H]4/C=C\CCCOC(=O)C4[C@H]2C(=O)N(CCO)[C@@H]3C1=O (stereo not given in full) | 0.33 | -1.37 | -0.19 | -0.615 | -0.913 | 0.441 | 1.61 | -0.0657 (inactive) | -1 | -0.271
11 | CCCCC(=C=CC[C@H](O)c1ccc(OCCO)cc1)CCO | -0.253 | -0.0707 | -0.114 | -0.161 | -0.425 | 1.48 | 0.66 | -0.572 (inactive) | -0.493 | 0.0156
12 | COc1ccc([Si](C)(C)[C@H]2[C@H](CC(=O)N3CCC[C@H]3CO)O[C@@]3(C(=O)N(Cc4ccc(N5CCOC5=O)cc4)c4ccccc43)[C@@H]2C)cc1 | -0.591 | 0.582 | -0.043 | 0.44 | 1.15 | 1.1 | 1.21 | -4.09 (inactive) | 0.268 | -0.0237
13 | CCCC=C(CCC)[C@@H](NS(=O)(=O)CC12CCC(CC1=O)C2(C)C)c1ccc(C(=O)OC)cc1 (stereo not given in full) | -0.126 | 0.645 | 0.291 | 0.375 | 0.621 | 0.128 | 1.09 | 2.86 (inactive) | 0.974 | 0.274

Source: PubChem BioAssay
